# Reference: PubChem BioAssay (EPA / NIEHS)
# Where “and” joins values, the source holds several entries; their conditions need not be identical. Equal values may be shown once. Calls of active or inactive are those of the source. Rule for the calls: active = hit-call score of the fitted dose curve at least 0.9, where 1 is the maximum; inactive = score below 0.9.
# Assay: BSK_hDFCGF_SRB: Viability Assessment in the BioMAP Diversity Plus: hDFCGF Assay (AID 2283061)
# Details: primary human foreskin fibroblasts
# Procedure: BSK_hDFCGF is a cell-based, multiplexed-readout assay that uses foreskin fibroblast, a human skin primary cell, with measurements taken at 24 hours after chemical dosing in a 96-well plate.BSK_hDFCGF_SRB is an assay component measured in the BSK_hDFCGF assay. It measures 0.1% sulforhodamine related to cell death using Sulforhodamine staining technology.Data from the assay component BSK_hDFCGF_SRB was analyzed into 1 assay endpoint. This assay endpoint, BSK_hDFCGF_SRB, was analyzed with bidirectional fitting relative to DMSO as the negative control and baseline of activity. Using a type of viability reporter, gain or loss-of-signal activity can be used to understand changes in the signaling. Furthermore, this assay endpoint can be referred to as a primary readout, because this assay has produced multiple assay endpoints where this one serves a signaling function. To generalize the intended target to other relatable targets, this assay endpoint is annotated to the cell morphology intended target family, where the subfamily is cell conformation.
# The levels of cell surface (or secreted, indicated by the prefix "s") biomarker endpoints were measured by ELISA. Overt cytotoxicity to cells in confluent adherent cultures (all systems other than the BT system) was assessed by measuring total protein levels using sulforhodamine B (SRB) staining in parallel cultures at the time of biomarker measurements, indicated as SRB endpoints. For proliferation assays for adherent cell types, individual cell types are cultured at sub-confluence and relative cell numbers quantified by SRB staining at time points optimized for each system (48 h: 3C and CASM3C systems; 72 h: BT and HDF3CGF systems; 96 h: SAg system). SRB was performed by staining cells with 0.1% SRB after fixation with 10% TCA and reading wells at 560 nm.Viability and proliferation of PBMC (T cells) was quantified by Alamar Blue reduction for the SAg and BT systems. For PBMC viability (referred to as PBMC Cytotoxicity within the assay endpoint names), cells were plated (75,000/well in a 96-well plate) and then chemical samples added for 1 h before addition of activators, SEB and TSST-1 (20 ng/mL final concentration each). Cells were incubated for 90 h. Then, Alamar Blue (20 uL/well) (Invitrogen, Cat DAL1100) was added for 6 h, and the plates were read with a fluorescence microplate reader at 546/580 nm (excitation/emission). For PBMC proliferation, cells were plated and activated as above but incubated for only 16 h prior to addition of Alamar Blue. Plates were read after 6 h.
SMILES,AC50,outcome
C=CC(=O)OCC(CC)CCCC (stereo not drawn),32.2 µM (active),–
c1ccc(Nc2ccc3ccccc3c2)cc1,30.6 µM (active),–
CCCC[N+](CCCC)(CCCC)CCCC,–,inactive
CNC(=O)Oc1cc(C)c(SC)c(C)c1,–,inactive
O=S(=O)(c1ccccc1)c1ccccc1,–,inactive
Clc1ccc(-c2ccccc2)cc1,–,inactive
O=C(CCl)c1ccccc1,4.74 µM (active),–
Cc1ccc(OP(=O)(Oc2ccc(C)cc2)Oc2ccc(C)cc2)cc1 (tested in a mixture with another compound),23.2 µM (active),–
COC(C)(C)CCC[C@H](C)C/C=C/C(C)=C/C(=O)OC(C)C,30.7 µM (active),–
O=P1(NCCCl)OCCCN1CCCl (stereo not drawn),–,inactive
CC(C)CCCCCCCOP(=O)(Oc1ccccc1)Oc1ccccc1,8.83 µM (active),–
[Cd+2].[Cl-].[Cl-],–,inactive
O=C(O)CCCc1ccc(N(CCCl)CCCl)cc1,–,inactive
CC(C)(C)C(=O)CCl,–,inactive
O=[N+]([O-])c1ccc(Cl)cc1,–,inactive
O=c1[nH]c(Cl)c(Cl)cc1Cl,–,inactive
Oc1cc(Cl)ccc1Cl,–,inactive
N#CCCCCC#N,–,inactive
CC(C)CCCCCCCOC(=O)c1ccccc1C(=O)OCCCCCCCC(C)C,–,inactive

SMILES,AC50,outcome
CCc1cc(C)cc(CC)c1-c1c(OC(=O)C(C)(C)C)n2n(c1=O)CCOCC2,31.5 µM (active),–
CC(C)(C)C(O)C(Oc1ccc(-c2ccccc2)cc1)n1cncn1 (stereo not drawn),–,inactive
O=[N+]([O-])C=Cc1ccccc1,20 µM (active),–
CCCCCCCCCCCC#N,29.1 µM (active),–
CCC(C)c1cc([N+](=O)[O-])cc([N+](=O)[O-])c1OC(=O)C=C(C)C (stereo not drawn),11.5 µM (active),–
CC(C)(c1cc(Cl)c(O)c(Cl)c1)c1cc(Cl)c(O)c(Cl)c1,16.5 µM (active),–
CCCOC(=O)c1ccccc1C(=O)OCCC,–,inactive
CC(=O)/C=C/c1ccccc1,–,inactive
O=C1C=CC(=O)C=C1,36.3 µM (active) and 12.7 µM (active),–
O=C1C(Cl)=C(Cl)C(=O)C(Cl)=C1Cl,6.62 µM (active),–
Nc1ccc(-c2ccc(N)c(N)c2)cc1N,–,inactive
C=CCN(CC=C)C(=O)C(Cl)Cl,–,inactive
CC1(C)[C@H](C(=O)O[C@H](C#N)c2cccc(Oc3ccccc3)c2)[C@@H]1C=C(Br)Br,–,inactive
Oc1ccc(C2(c3ccc(O)cc3)c3ccccc3-c3ccccc32)cc1,–,inactive
COCC(=O)N(c1c(C)cccc1C)N1CCOC1=O,–,inactive
COc1ccc(CO)cc1,–,inactive
O=[N+]([O-])O,–,inactive
CC(C)COP(=O)(OCC(C)C)OCC(C)C,–,inactive
O=c1c2ccccc2c(=O)c2c1cc(Cl)c1[nH]c3c([nH]c12)c(Cl)cc1c(=O)c2ccccc2c(=O)c13,–,inactive
